# Measured values taken from the supplement of paper PMC6135742.
# Counter-ions that a name gives are not always drawn. ± gives the standard deviation of the averaged measurements. Whole data set: some 2,600 compounds, median “MBP+ mature oligodendrocyte number relative to DMSO vehicle control” near -0.34, cut for the highest 2% near 13. The list comes from a sample in which the highest values are over-represented; it also holds similar structures and randomly drawn compounds.
# Test system: jimpy (Plp1 jimpy) mouse iPSC-derived oligodendrocyte progenitor cells
# Experiment: MBP+ mature oligodendrocyte number relative to DMSO vehicle control (SDs above negative control mean); higher = more surviving jimpy oligodendrocytes (rescue)
# Details: 10 µM; 3 days
# Experimental: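 Primary phenotypic screen of >3,000 bioactive compounds (Selleck L1700 and Sigma LO1280 libraries) at a single dose of 10 µM. Compounds were added to jimpy (Plp1 mutant) mouse iPSC-derived OPCs at the start of thyroid hormone-induced oligodendrocyte differentiation, one well per compound in 384-well plates. After 3 days cells were stained for MBP, Sox10 and DAPI and imaged with an Operetta system. MBP+ oligodendrocyte number and total cell number were expressed as the number of SDs above the mean of the DMSO negative control on the same plate (n=16 control wells per plate). Hits were defined as >=4 SD for oligodendrocytes and >=2 SD for total cells.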
row,SMILES,MBP+ mature oligodendrocyte number
1,CN(N=O)C(=O)NC1C(O)OC(CO)C(O)C1O (centres undefined) [Streptozotocin (STZ)],0.109
2,CN(C)C1CCN(C(=O)c2ccc(NC(=O)Nc3ccc(-c4nc(N5CCOCC5)nc(N5CCOCC5)n4)cc3)cc2)CC1,< -6.01
3,CC(C)(N)c1ncc(-c2ccc(OC(F)(F)F)cc2)[nH]1,-1.43
4,O=C(NC(NC(=S)Nc1ccc(F)c([N+](=O)[O-])c1)C(Cl)(Cl)Cl)C(c1ccccc1)c1ccccc1 (centres undefined),-5.76
5,CCN(CC)Cc1ccc(C(=O)N(CCc2ccccc2OC)[C@@H]2CCNC2)cc1,-3.89
6,CCCC(CCC)C(=O)O [Valproic acid sodium salt (Sodium valproate)],0.72
7,CCCC(CCC)C(=O)O [Valproic acid sodium],0.147
8,CC(C)[N+]1(C)[C@@H]2CC[C@H]1C[C@@H](OC(=O)C(CO)c1ccccc1)C2 (some centres undefined) [Ipratropium bromide],-0.439
9,CCCC(CCC)C(=O)O [Divalproex Sodium],2.05
10,CC(C)[N+]1(C)[C@@H]2CC[C@H]1C[C@@H](OC(=O)C(CO)c1ccccc1)C2 (some centres undefined) [Ipratropium Bromide],0.883
11,CCCC(CCC)C(=O)O[C@H]1C[C@H]2CC[C@@H](C1)[N+]2(C)C [Anisotropine methyl bromide],32.5
12,"Nc1cc(C(F)(F)F)c(-c2cc(N3CCOCC3)nc(N3CCOCC3)n2)cn1 [BKM120 (NVP-BKM120, Buparlisib)]",-4.7
13,Clc1ccc(N2CCN(Cc3cc4ccccn4n3)CC2)cc1,0.61
14,"CCCCS(=N)(=O)CCC(N)C(=O)O (racemic) [DL-Buthionine-[S,R]-sulfoximine]",-0.472
15,COc1ccc(CCN(C)CCCC(C#N)(c2ccc(OC)c(OC)c2)C(C)C)cc1OC (racemic) [(±)-Verapamil hydrochloride],-2.6
16,C/C(O)=C(\C#N)C(=O)Nc1ccc(C(F)(F)F)cc1 [Teriflunomide],0.913
17,CC(C)C[C@H](C(=O)O)c1cc(-c2ccc(C(F)(F)F)cc2)cc(-c2ccc(C(F)(F)F)cc2)c1,25.5
18,CC(C(=O)O)c1ccc(-c2ccccc2)c(F)c1 (centres undefined) [Flurbiprofen],-0.0169
19,C=CC(=O)N1CCC[C@@H](n2nc(-c3ccc(Oc4ccccc4)cc3)c3c(N)ncnc32)C1,0.104
20,Cc1ccc(C(=O)N(CCCN)[C@@H](c2oc3cc(Cl)ccc3c(=O)c2Cc2ccccc2)C(C)C)cc1,< -4.81
21,Cc1nn(-c2ccccc2)c(C)c1C=NN1CCN(Cc2ccccc2)CC1,14.2 ± 1.6
22,Cc1cccc(CN2CCN(C(c3ccccc3)c3ccc(Cl)cc3)CC2)c1 (centres undefined) [Meclizine 2HCl],-4.88
23,"c1ccc(CN2CCC3(CCCc4ccccc43)CC2)cc1 [L-687,384 hydrochloride]",0.735
24,Nc1n[n+]([O-])c2ccccc2[n+]1[O-] [Tirapazamine],-2.44
25,O=c1sn(-c2cccc3ccccc23)c(=O)n1Cc1ccccc1 [Tideglusib],-0.769

row,SMILES,MBP+ mature oligodendrocyte number
1,NNC(=O)CSc1nc2scc(-c3ccccc3)c2c(=O)n1-c1ccccc1,-0.637
2,OC(CCN1CCCCC1)(c1ccccc1)C1CC2C=CC1C2 (centres undefined) [Biperiden hydrochloride],2.59
3,OC(CCN1CCCCC1)(c1ccccc1)C1CCCCC1 (centres undefined) [Trihexyphenidyl hydrochloride],-0.104
4,OC(CCN1CCCCC1)(c1ccccc1)C1CC2C=CC1C2 (centres undefined) [Biperiden HCl],13.7
5,O=c1cc(-c2cccc3c2Sc2ccccc2S3)oc(N2CCOCC2)c1,-3.99
6,C[N+]1(C)CCC(OC(=O)C(c2ccccc2)c2ccccc2)CC1 [4-DAMP methiodide],2.86
7,O=C(O)c1ccccc1 [Benzoic Acid],0.66
8,C[N+]1(C)CCC(OC(=O)C(c2ccccc2)c2ccccc2)CC1,0.467
9,C[N+]1(C)CCC(=C(c2ccccc2)c2ccccc2)CC1 [Diphemanil Methylsulfate],19.2
10,C=C1CC[C@H](O)C/C1=C/C=C1\CCC[C@]2(C)[C@@H]([C@H](C)CCCC(C)C)CC[C@@H]12 [Vitamin D3],5.56
11,C=C1/C(=C\C=C2/CCC[C@]3(C)[C@@H]([C@H](C)/C=C/[C@H](C)C(C)C)CC[C@@H]23)C[C@@H](O)C[C@@H]1O [Doxercalciferol],8.14
12,C=C1CC[C@H](O)C/C1=C/C=C1\CCC[C@]2(C)[C@@H]([C@H](C)/C=C/[C@H](C)C(C)C)CC[C@@H]12 [Vitamin D2],21.5
13,CCCCCCCCCCCCCCSCC(=O)O [Tetradecylthioacetic acid],0.00298
14,CCCCC[C@H](O)/C=C/[C@H]1[C@H](O)CC(=O)[C@@H]1CCCCCCC(=O)O [Alprostadil],0.793
15,CCCCC(F)(F)[C@@]1(O)CC[C@H]2[C@@H](CC(=O)[C@@H]2CCCCCCC(=O)O)O1 [Lubiprostone],25.2
16,Cc1cnc(-c2cc(N3CCN(C(=O)CCS(C)(=O)=O)CC3)ncc2Cl)c(C)c1,0.184
17,C[C@H](N[C@@H](CCc1ccccc1)C(=O)O)C(=O)N1CCC[C@H]1C(=O)O [Enalaprilat Dihydrate],-0.467
18,CC(C(O)c1ccc(O)cc1)N1CCC(Cc2ccccc2)CC1 (centres undefined) [Ifenprodil tartrate],8.03
19,CC(C)(C)c1ccc(C(O)CCCN2CCC(C(O)(c3ccccc3)c3ccccc3)CC2)cc1 (centres undefined) [Terfenadine],< -3.85
20,C[C@H](N[C@@H](CCc1ccccc1)C(=O)O)C(=O)N1CCC[C@H]1C(=O)O [Enalaprilat dihydrate],0.574
21,CC(NCCc1ccc(O)cc1)C(O)c1ccc(O)cc1 (centres undefined) [Ritodrine hydrochloride],1.15
22,CC(NCCc1ccc(O)cc1)C(O)c1ccc(O)cc1 (centres undefined) [Ritodrine HCl],-0.164
23,CC(C)(C(=O)O)c1ccc(C(O)CCCN2CCC(C(O)(c3ccccc3)c3ccccc3)CC2)cc1 (centres undefined) [Fexofenadine HCl],1.53
24,CC(C(O)c1ccc(O)cc1)N1CCC(Cc2ccccc2)CC1 (centres undefined) [Ifenprodil Tartrate],20.3
25,C[C@@H](CN1CCC(Cc2ccccc2)CC1)[C@@H](O)c1ccc(O)cc1 [Ro 25-6981 hydrochloride],14.6

row,SMILES,MBP+ mature oligodendrocyte number
1,CC(C)(C(=O)O)c1ccc(C(O)CCCN2CCC(C(O)(c3ccccc3)c3ccccc3)CC2)cc1 (centres undefined) [Fexofenadine hydrochloride],0.659
2,CC(=Cc1ccc(C(=O)O)cc1)c1ccc2c(c1)C(C)(C)CCC2(C)C,0.539
3,O=C(/C=C/c1ccc(CN(CCO)CCc2c[nH]c3ccccc23)cc1)NO [LAQ824 (Dacinostat)],< -6.7
4,CC(C)(C)[N+]([O-])=Cc1ccc(S(=O)(=O)O)cc1S(=O)(=O)O,2.35
5,CC(C)c1cc(-c2ccc(F)c3ccccc23)nc(N)n1,6.85
6,Nc1ccc2ncnc(NCCc3ccc(Oc4ccccc4)cc3)c2c1,< -6.35
7,N#C/C(=C1/SC[C@@H](c2ccc(Cl)cc2Cl)S1)n1ccnc1 [Luliconazole],19.8
8,CC(=O)OCC(=O)[C@@]1(O)CC[C@H]2[C@@H]3CCC4=CC(=O)CC[C@]4(C)[C@H]3C(=O)C[C@@]21C [Cortisone 21-acetate],-0.825
9,CC(=O)O[C@]1(C(C)=O)CC[C@H]2[C@@H]3C=C(C)C4=CC(=O)CC[C@]4(C)[C@H]3CC[C@@]21C [Megestrol Acetate],15.4
10,CC(=O)S[C@@H]1CC2=CC(=O)CC[C@]2(C)[C@H]2CC[C@@]3(C)[C@@H](CC[C@@]34CCC(=O)O4)[C@H]12 [Spironolactone],1.84 ± 1.7
11,CC(=O)OCC(=O)[C@@]1(O)CC[C@H]2[C@@H]3CCC4=CC(=O)CC[C@]4(C)[C@H]3C(=O)C[C@@]21C [Cortisone acetate],-0.164
12,CC(=O)O[C@]1(C(C)=O)CC[C@H]2[C@@H]3C[C@H](C)C4=CC(=O)C=C[C@]4(C)[C@@]3(F)[C@@H](O)C[C@@]21C [Fluorometholone Acetate],10.3
13,C[C@]12CCC(=O)C=C1CC[C@@H]1[C@@H]2CC[C@@]2(C)[C@H]1CC[C@]2(O)C(=O)CO [Cortexolone],0.431
14,CC(=O)O[C@]1(C(C)=O)CC[C@H]2[C@@H]3C=C(Cl)C4=CC(=O)[C@@H]5C[C@@H]5[C@]4(C)[C@H]3CC[C@@]21C [Cyproterone Acetate],21.5
15,CC(=O)O[C@]1(C(C)=O)CC[C@H]2[C@@H]3C[C@H](C)C4=CC(=O)CC[C@]4(C)[C@H]3CC[C@@]21C [Medroxyprogesterone acetate],16.5
16,CC(=O)O[C@]1(C(C)=O)CC[C@H]2[C@@H]3C=C(Cl)C4=CC(=O)[C@@H]5C[C@@H]5[C@]4(C)[C@H]3CC[C@@]21C [Cyproterone acetate],3.38
17,CC(C)CCN1c2nc(Nc3cc(F)c(O)c(F)c3)ncc2N(C)C(=O)C1C (centres undefined),< -6.01
18,O=C(O)CP(=O)(O)O [Phosphonoacetic acid],-0.64
19,"O=C(O)c1cc(=O)c2c(Cl)cc(Cl)cc2[nH]1 [5,7-Dichlorokynurenic acid]",-0.544
20,COC(=O)C1=CO[C@@H](O)[C@@H]2C(CO)=CC[C@H]12 [Genipin],3.27 ± 0.9
21,C=CC(=O)Nc1cccc(Nc2nc(Nc3ccc(Oc4ccnc(C(=O)NC)c4)cc3)ncc2F)c1,-6.27
22,CN1CCN(C(=O)c2cc3cc(Cl)ccc3[nH]2)CC1,1.14
23,N[C@@H](CC(=O)N1CCn2c(nnc2C(F)(F)F)C1)Cc1cc(F)c(F)cc1F [Sitagliptin phosphate monohydrate],0.184
24,NCCOc1cc(C(=O)Nc2cc(OCCN)c3ccccc3n2)nc(C(=O)Nc2cc(OCCN)c3ccccc3n2)c1 [Pyridostatin trifluoroacetate salt],-3.78
